# Bioassay records (PubChem BioAssay)
# A selection: hits, their analogues and other compounds. The true share with any hit is near 1.9%.
# eIF4H FP inh: inhibitors of RNA binding by human eIF4H. Q15056. eIF4H fluorescence polarization binding assay. 290,000 compounds, 0.94% hits. inhibition, % at 35 µM;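 note: calls also rest on retests at 20 µM and on dose response follow-up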
# PABP1 MLLE inh: blocks PAM2 peptide binding to the PABP1 MLLE domain. GST-MLLE / FITC-PAM2 fluorescence polarization. inhibition, % at 20 µM. 360,000 compounds, 0.36% hits; in the data active = inhibition above about 35%, passing the limit was not always enough
# 14-3-3 Bad PPI: disrupts binding of bovine 14-3-3 zeta to phospho-Bad peptide; inhibition, % at 21.7 µM; TR-FRET 14-3-3zeta/Dy647-pBad peptide displacement, 1 h; 220,000 compounds, 0.71% hits; P63103;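 active = inhibition above about 70%, limit read from the data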
# Target sequence (P63103 whole entry, looked up): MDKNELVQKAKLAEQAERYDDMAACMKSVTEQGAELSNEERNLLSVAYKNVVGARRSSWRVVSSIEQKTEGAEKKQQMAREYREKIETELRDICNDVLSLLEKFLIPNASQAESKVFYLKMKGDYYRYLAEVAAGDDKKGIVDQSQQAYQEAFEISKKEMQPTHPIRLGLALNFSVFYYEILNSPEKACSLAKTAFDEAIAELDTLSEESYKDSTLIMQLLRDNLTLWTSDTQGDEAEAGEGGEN
# PABP FP inh: PABP-poly(A) binding inhibition; 290,000 compounds, 1% hits; calls only at 35 µM; AID 2014; PABP-poly(A) RNA binding, fluorescence polarization;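 note: calls also rest on retests at 20 µM and on dose response follow-up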
# eIF4E 4G PPI: eIF4E/eIF4G interaction inhibition in translation initiation. P63073+Q04637. TR-FRET eIF4E-eIF4GI(517-606) binding, 2 h. inhibition, % at 21.7 µM. 220,000 compounds, 0.37% hits. AID 782;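 active = inhibition above about 30%, limit read from the data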
# Hits are given with their value; n = inactive; u = inconclusive; x = not tested or not shown; + = active, no number; [ ] = remark or other dose. Unless noted, the rule behind the calls is not given here.
SMILES,eIF4H FP inh,PABP1 MLLE inh,14-3-3 Bad PPI,PABP FP inh,eIF4E 4G PPI
O=C1C(Cl)=C(NCCc2ccccc2)C(=O)c2ccccc21,x,40.4,x,x,x
Cn1cc(S(=O)(=O)NCc2ccc3c(c2)OCO3)c(C(F)(F)F)n1,n,n,x,n,x
CCN(CC(=O)NCCc1ccc(S(N)(=O)=O)cc1)Cc1ccccc1,n,n,x,n,x
COc1ccc(C2CC(c3cccs3)=NN2S(C)(=O)=O)cc1 (centres undefined),n,n,n,n,n
C=CCN1C(=O)/C(=C2/Sc3ccccc3N2CC)SC1=S,n,n,x,n,x
CC(C)CCN1CCC[C@]2(N[C@H](c3ccc(C(F)(F)F)cc3)[C@@H]3C(=O)N(Cc4ccccc4)C(=O)[C@@H]32)C1=O,x,n,x,x,x
C(=N\Nc1ccccc1)/c1ccc(N2CCOCC2)cc1,n,n,88[fluorescence artefact?],n,n
COc1ccc(C(=O)N/C(=C/c2ccco2)C(=O)NC2CCS(=O)(=O)C2)cc1 (centres undefined),n,n,n,n,n
Cc1ccc(C(=O)N/N=C/c2cccc(OC(=O)/C=C/c3ccco3)c2)cn1,86,n,n,n,n
Cc1cccc(NC(=O)c2cc3cc([N+](=O)[O-])ccc3s2)n1,n,n,89,n,n
COC(=O)c1cc2c(-c3ccccc3)cc3ccccn3c-2c1C(=O)OC,u,n,n,+,n
CCc1ccccc1NC(=O)NCc1cccnc1,n,n,x,n,x
COc1ccc(CCNc2nc(-c3ccc(F)cc3)c(CC(=O)O)s2)cc1OC,n,n,x,+,x
O=Cc1ccc(OC(=O)c2cc(Cl)nc3ccccc23)cc1,n,36.5,n,n,n
CCOC1=C2[C@@H](CN(S(=O)(=O)c3ccc(C)cc3)[C@H]2c2cccs2)[C@H]2C(=O)N(c3ccccc3)C(=O)[C@H]2C1,x,n,x,x,x
CC(C)NC(=O)C1(C)CCN1C(=O)c1cccc(F)c1 (centres undefined),x,n,x,x,x
Cc1ccc(Cl)cc1NC(=S)Nn1cnnc1,n,n,x,n,x
COc1ccc(-c2nc(NC(=O)CSCCO)sc2C)cc1,n,n,n,n,n
CC1(C)CC(=O)c2c(O)cc(OCc3ccc(Br)cc3)cc2O1,n,n,n,n,n
O=C1NC(=S)/C(=C\c2ccc(-c3ccccc3Cl)o2)S1,u,n,n,n,n
CC(C)[C@@H]1NC(=O)c2cc([N+](=O)[O-])cc(F)c2NCCC[C@@H](C(N)=O)NC(=O)[C@H](CO)NC1=O,n,x,n,n,n
c1coc(-c2ncc[nH]2)c1,102.4,n,n,+,n
CN(C(=O)COC(=O)C1CSC2(C)CCC(=O)N12)c1ccccc1 (centres undefined),x,n,x,x,x
CCOc1ccccc1-n1nnnc1SCC(=O)NC(=O)NCc1ccco1,60.7,n,n,+,n
O=C(NCc1ccccn1)/C(=C/c1ccco1)NC(=O)c1ccccc1,82,n,n,+,n
SMILES,eIF4H FP inh,PABP1 MLLE inh,14-3-3 Bad PPI,PABP FP inh,eIF4E 4G PPI
O=C(N/C(=C\c1ccco1)C(=O)N1CCCC1CO)c1ccccc1 (centres undefined),n,34,x,n,x
COCCNC(=O)C1(C)CCCN(C(=O)c2ccc(F)c(Cl)c2)C1 (centres undefined),x,n,x,x,x
S=C(NCCCN1CCOCC1)NCCCN1CCOCC1,n,41.2,n,n,n
O=C1CC(Cc2ccccc2)C(=O)N1CCCn1ccnc1 (centres undefined),n,x,75,n,n
COc1cc(OC)c([N+](=O)[O-])cc1/C=N/NC(=O)c1ccncc1,59,n,n,+,n
COCCn1c(SCC(=O)NCC2CCCO2)nc2c(c1=O)SCC2 (centres undefined),n,126,x,n,x
Cc1cc2ccccc2n1CCNC(=O)C1CCCC1,u,n,n,+,n
COc1ccc(NC(=O)c2ccc3c(=O)n(Cc4ccco4)c(=S)[nH]c3c2)c(OC)c1,70,n,n,+,n
c1ccc2oc(-c3ccn[nH]3)cc2c1,n,n,n,n,n
Cc1ccc(NC(=O)C2=C(C(=O)O)CCCC2)cc1F,n,n,x,n,x
Cc1cc(NC(=O)CC#N)n(-c2ccccc2)n1,78,n,n,n,n
COC(=O)c1ccc(NC(C)C(=O)OC)c([N+](=O)[O-])c1 (centres undefined),n,n,n,n,n
COc1cc(OC)cc(C(=O)N[C@H](C(=O)NC2CCCc3ccccc32)C(C)C)c1 (some centres undefined),x,n,x,x,x
COc1cc(-c2cc(=O)c3ccc(O)cc3o2)cc(OC)c1OC,x,45,x,x,x
Clc1cccc(N/N=C/c2ccc(N3CCOCC3)cc2)c1,n,n,n,n,n
CC1CC(C)CN(CCOc2ccc(Cl)cc2Cl)C1 (centres undefined),n,n,72.2,n,n
O=C(Nc1ccc(N2CCCCC2)cc1)c1ccc([N+](=O)[O-])o1,74.3,n,x,+,x
O=C(NC(=S)NNS(=O)(=O)c1ccccc1)c1ccccc1[N+](=O)[O-],n,45.3,n,n,n
Cc1c(NC(=O)c2ccc(S(=O)(=O)N(C)c3ccccc3)cc2)c(=O)n(-c2ccccc2)n1C,n,n,n,n,n
CCCCC1=CC2=CC(=O)C(C)(OC(=O)CC)C(=O)C2=CN1c1ccccc1 (centres undefined),n,n,n,+,71
Cc1ccc(-c2nnc(N3CC(C)OC(C)C3)c3ccccc23)cc1 (centres undefined),n,n,75,n,n
COc1ccc(S(=O)(=O)N(C(=O)C(C)C)c2ccc3oc(=O)sc3c2)cc1,n,38,n,n,n
CCC(=O)OC1(C)C(=O)C=C2C=C(c3ccsc3)OC=C2C1=O (centres undefined),92.6,n,n,+,n
COc1ccc(C(C(=O)NC2CCCC2)N(C(=O)c2snc(C(N)=O)c2N)c2cccc(O)c2)cc1 (centres undefined),68.1,n,x,n,x
C/C(=N\NC(=O)CCC(=O)Nc1ccccc1)c1cccs1,1.1,n,n,n,n
SMILES,eIF4H FP inh,PABP1 MLLE inh,14-3-3 Bad PPI,PABP FP inh,eIF4E 4G PPI
Cc1ccc(NC(=S)NCC(C)C)cc1,n,n,n,n,n
COCC(=O)Oc1c(Sc2ccccc2[N+](=O)[O-])c(C)nn1C(C)(C)C,n,n,n,n,41
CCOC(=O)c1ccccc1NC(=O)c1c(F)c(F)c(F)c(F)c1F,n,n,81,n,n
COc1cccc(NC(=O)COc2ccc(N3CC(C(=O)NCC(C)C)CC3=O)cc2)c1 (centres undefined),n,n,n,n,72
COC(=O)c1cc(NC(=O)C2(S(=O)(=O)c3ccc(C)cc3)CC2)cc(C(=O)OC)c1,n,n,n,n,n
CC(C)(C)C(=O)CSc1nc(N)cc(=O)[nH]1,n,n,n,n,n
CN(C)S(=O)(=O)c1ccc(Cl)c(NC(=O)COC(=O)/C=C/c2ccco2)c1,n,n,n,+,n
Cc1ccc(NC(=O)CN(C)C(=O)Nc2ccc(C)cc2)cc1,n,n,x,n,x
